Experimental data reported in PubChem BioAssay AID1159506 (National Center for Advancing Translational Sciences (NCATS), 2015).
In all, about 59,000 sequences were measured (the read-out: median about -0.00055, lowest 2% from about -2 on). Many of the other results were omitted from the sample, so the lowest values are more common in it than they were.

Test: Identification of proteins required for the processing of the EWS-FLI1 nascent transcript;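 also: robust z of luciferase light less the median z of siRNAs with the same seed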
Conditions: TC32 Ewing sarcoma NR0B1-luc vs CMV-luc (EWS-FLI1 target promoter against control promoter), 48 h; screened at 20 nM (by protocol)
Procedure, shortened: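 Three siRNAs per gene, each in a separate well at 20 nM, were transfected into TC32 cells bearing either reporter construct. Luminescence was measured two days on, and per-gene comparison relied on seed-corrected Z values.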

| Sequence | seed-corrected z-score |
| --- | --- |
| UAGAUUUUAAACAUCCUUG against FAS | 0.417 |
| UAUAUGUCUUGAUUAUCCU against NMS | 0.309 |
| UUUAAGAUAGGCGACACUG against LMOD3 | 0.0486 |
| AUGGUAACGAGCUGAAUCC against TWF1 | 0.694 |
| UUGUCUAGAAAAGUCCUGG against UMODL1 | -2.58 |
| UCAAAUACUGGUCGAAUUC against SOX7 | 0.0233 |
| UUUCUGAUCAGGUCCAUGA against SLC1A6 | -0.114 |
| UUCCUCGUAGGUCCACUCG against ARID3C | -0.393 |
| UUCUGGAGUAGCAAGCUAC against POLR2D | -2.24 |
| AUCCUUGAAAGCCUCAUAC against XPR1 | 0.211 |
| AUCGUCCCAGUAAAUGUCC against BEST3 | -0.819 |
| UCUACUUCUGUGGAUACUC against TALDO1 | 0.332 |
| AGUUCGAUUAGCUAAGGCC against SYNRG | -0.0555 |
| UGAAACACCAUUAAAACGG against TDG | 0.355 |
| UUCUGCUUUGCAUAUCUCC against POU5F1 | -2.72 |
| UGAGAGUUAAAGGCCUUUC against ABHD14A | -2.97 |
| AAACGGAGUCGUAGGAUCC against BMP15 | -0.603 |
| UUACACUCAAGAAGAUUUC against GPR141 | -0.389 |
| UAGGUGAACAUCAUGACGC against ITGB5 | -0.131 |
| UACGUAAGAAAUAGGAACG against OR6C76 | -2.11 |
| UACUACACUAUUCUUCAGG against TADA1 | -0.3 |
| UAUUGGAUCCGGUGCAACC against SYPL2 | -0.246 |

| Sequence | seed-corrected z-score |
| --- | --- |
| CACCAGGAUGGUUUGGUUG against BRICD5 | 1.06 |
| AACAGCUCUCUGGUAAGCG against RPS23P8 | -0.758 |
| UAUGGAGCAGGUAAUAGAG against ZNF311 | 0.514 |
| UUCUUUGCACGAAUGUCCG against PRPF6 | -1.74 |
| UGGAUUGUAACCUUUCAUC against EIF2B5 | -0.151 |
| UUACCAGAUAGGAUGAUCA against OR5P2 | 0.365 |
| UAUCUUCUCACUAACACUC against PEX12 | 0.599 |
| UUGGUUUAAAGUUAAGUUG against C5orf63 | -2.45 |
| UACGUAGAUUUGGAAUUCC against ACO1 | 0.682 |
| UAGGGAACUCGUAUCUAGC against RNF213 | 0.191 |
| UUAAUGUAUGGGUUGACUC against PLS1 | -0.413 |
| UAAGGAAGUAGUCUCGUUU against TUBGCP6 | 0.26 |
| UGAAGGAAGAAUCGUCGCC against PTHLH | -0.782 |
| UUGUCUAAUGGUAAAGUGC against LDB2 | -0.144 |
| GAAGGUGCAGAUCUGUUUG against SCX | -2.92 |
| AAUCUUCAAACAGCCGCUC against CHRNA3 | -2.52 |
| CAUGGUCUCAGUCAGCAUG against CBY3 | -2.21 |
| UUUGGAUGUACGUGUAUAC against DYRK4 | 0.282 |
| UGAGGUUAUACGUUCCCUG against KIAA1549 | -0.0625 |
| UACAGUUCCUCAAUGUUCA against IL1F10 | 1.27 |
| UGUAGAAUGAGUAGGCGGC against NMT2 | -0.0232 |
| UUUCGGUAGUAGGAUUUCC against RBAK | 0.44 |

| Sequence | seed-corrected z-score |
| --- | --- |
| UUCUAUACCCAGUACAUGG against ZNF112 | 1.1 |
| UAUAUCCACAGUGCGGAUC against RAB13 | 0.253 |
| UUUGAAAUCAACAUAGAGG against LINC00574 | -0.00543 |
| UUUAUUCCCAAAGGCUCUG against PTGER1 | -0.569 |
| AUGUAUUCCAUUCUCACCG against GRSF1 | -4.16 |
| UUAGCUAGAGUUUUCAACC against MLLT11 | 0.312 |
| UUUGCAGCCUCGGUUAUAG against PWWP2B | 0.352 |
| UGAGUUACAGGGACCGAAG against LINC00944 | -0.148 |
| UAAAGAGUAAAGGUCUUCC against ZNF540 | 0.799 |
| UUCGUUGCAAAUCCCAUGC against SPTLC2 | -3.22 |
| AUAUGGUCCUUCUUAUUGC against HSD52 | 0.199 |
| AUAUCAACAAGCCCAAUUC against KCNB2 | -0.883 |
| UUGUGGGUGGUGAAGAGGC against EPOR | 0.293 |
| UUUGAUCUCAUCGGUGCCC against PIAS1 | -0.0672 |
| UAUUCAGCAUUCUCUAUCU against DDAH2 | -0.379 |
| AUCGAUAUAAACUGCUUCC against PDE1A | -2.44 |
| AGAUCUAUUACUUCCAGGG against LRRC34 | -3.45 |
| UAAACAGGCACGAAGCUUC against RPAIN | -0.43 |
| UCUCUUCAUACUUAUUAGC against TEX43 | -2.3 |
| UUAGGGAUGAACCAAGGCA against ATP6V0E1 | 0.122 |
| UUGGGUACCUCAGUCCACG against SNRPD2P1 | -5.01 |
| UCUCGGUUCAUUUUCUUGA against HOXC10 | 0.936 |

| Sequence | seed-corrected z-score |
| --- | --- |
| AUUGGAGGCACUGCACUCG against NTM | 0.224 |
| UGAGUACCGUGAUAAAUGC against TAS1R2 | 0.56 |
| UACUUUGCGACCAUUUAGG against PABPC3 | -1.3 |
| UUCUCGUUGAUCUUUUUGG against CPXCR1 | -0.131 |
| AACUGGACUGGAAUUGUUU against CXCR1 | -0.419 |
| AUCAUUAUCCUUCUCAUCC against IRF6 | -0.561 |
| UUCUCAUCAAACUCUACAC against OLFML3 | 0.213 |
| UUCUUUCCAAACGCAAGAU against RPRML | -2.78 |
| UCUUUAUCUAGAGGCAUUC against LOC728040 | -2.35 |
| AGCAUUACAACUAAAAUCC against ZSCAN10 | -3.27 |
| AAACAGUCCAUUAACUUCU against RBM38 | 0.257 |
| UUUUGUAUGUAGACAUUGG against DEFB135 | -0.8 |
| AAAUAGUUCUCAGUCAUUC against RBM38 | 0.473 |
| UAAUGUAGAACAUUUUGAC against LECT2 | 0.659 |
| UCCAUGUUGUCGAUCAUCU against RGS9BP | -2.21 |
| UUUCAUCUCUCUUAGAUAC against AP3S1 | -0.346 |
| UAAGAAAUGAUGCUCAAUG against LMAN1L | -0.257 |
| UAAAGGCAUAGUUUCCCUG against RGS7BP | -2.71 |
| UUAUCUGCUUUAGAUUUGC against PYROXD1 | -0.293 |
| UGCCUUUGGAGGAUCUGCG against HLA-F | -0.923 |
| AGAGUUUCCUGAGUCUUCU against TPD52L2 | -2.41 |
| UUAGUUGCAAGGCAUUCAG against FAM135A | -4.23 |

| Sequence | seed-corrected z-score |
| --- | --- |
| UUGUUGUCAAUGUUAAUCG against SNX29P1 | -0.677 |
| UCGGUGUAAGGUGUCCAUG against POU2AF1 | -0.0736 |
| UGUAGUAACAGAGCCACGC against PPY | 0.227 |
| AAGUUGUCAAACAAGCCCU against CHTF18 | -3 |
| AUGGUGUCAAGAAUAAGGC against ROPN1L | 1.14 |
| UUCCGGUAGAAGAUGAGCC against SHMT2 | 0.314 |
| AUGGUUCAAACAUAGGAUG against WNK1 | -2.09 |
| UUUGGGUCAACGGUGAGGU against KIAA2012 | 0.316 |
| UUGCGACUCAUGAAAUGGG against INO80 | 0.511 |
| UCCUGGAUACCUAACACCC against USP26 | 0.09 |
| UAAGAUACUCGGGUUUCAC against ZADH2 | -0.425 |
| UGCCUGUAAAGCCGUCUCC against LINC00705 | -0.731 |
| UCUGGAUUAUGGGUAGGCC against CHTOP | -1.42 |
| UCCUUCUUGAGCAGGUUCU against SOX14 | -0.364 |
| UUCCUGACGAGGUACACUG against GAS2L2 | 0.821 |
| UUUCUUCCUGUGCACGUCA against OXCT2 | -0.277 |
| UCCCUUUUAAGCAACCUAC against APOC3 | -0.83 |
| AAACGUACAUGAUGGGAGC against GPR155 | -0.807 |
| UUGUGGUUCUCGGAUACGC against CDH15 | -0.955 |
| AAAUCGAUAAUCACUUAGG against ZNHIT6 | 0.142 |
| UGUUAUCCGAGUAUAAUAC against PSMD12 | -2.56 |
| UUCAUGACAAAGCUUGACC against PFN1P3 | -0.053 |

| Sequence | seed-corrected z-score |
| --- | --- |
| UCAAGUACAUUGCAGUUUG against PDK1 | -0.235 |
| UUCACAACAGGGUGGAGCC against FAM110A | -0.481 |
| UUCUUGUUCACUCUAAUUU against NFIC | 0.384 |
| UGACGAAUCCCUGCUAUAG against TDRD5 | -0.0697 |
| UGUACAUAGACGGUGAGGC against CD200 | 0.299 |
| UCCUGCUUCAGUAAAUCUC against MRPL24 | -2.37 |
| UCAGGGUAUUUGGUGAGGG against KCTD1 | -0.632 |
| UUCAUUAUCGAUUUUUGCC against CYB5R2 | -0.288 |
| UUAACUGCACCAUCAGUGU against S100A8 | -3.04 |
| UUUGCGAUCUUCGAAGCCC against REEP3 | -0.668 |
| AAAGGAGCAUAAAUUUAGU against LOC400867 | 2.06 |
| UUCUAUGAAAUCGUAAGGC against ME2 | -0.054 |
| UAGGCGAUGAAGAGCGUGC against MC1R | 0.184 |
| UAUCGAAGAUAAAUCAGCC against SLC7A11 | 0.269 |
| AAUGGAUGCAGUGUCAAGC against PAK1IP1 | 1.75 |
| UAAUGUAACUACUUCCAUC against TM2D1 | -0.144 |
| ACAGCUACCACAAAUGCAG against NDUFB3 | 1.34 |
| UAGUAAGAAGAGUCAAUGC against PGA5 | -0.472 |
| AAAGUAAAGAUAUGCGUGU against TBX21 | 1.07 |
| UGAUGUCCAACACCAGUCC against ADCY3 | 1.37 |
| UCAUUGAUCUAAAACGACC against PPFIA1 | 0.863 |
| UAAAUCUGCUUAUCUCUUC against TFAM | -0.445 |
